# Experimental data taken from the supplement of paper PMC7411054.
# Where a name gives a salt, the structure may show the parent alone.
# Experiments:
# Conditions in all cases: treatment time: 24 h
# [1] = test system: A549-ACTB-RAB5A; test: phenotypically active (imaging signature differs from DMSO and reproducible) at any of 0.3-9 uM (binary (1 = active, 0 = inactive)); higher = active
# How it was run: (§1)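 Live-cell features were measured per well and normalised to solvent control wells after fifteen gene-edited A549, HepG2 and WPMY1 reporter lines had been treated for 24 h at 0.3, 1, 3 or 9 µM in four wells each. A condition was deviating when ≥3 of 4 wells sat beyond the 95th percentile of control Euclidean distances. It was reproducible when the median replicate Pearson correlation exceeded the 95th percentile of non-replicates. Phenotypic activity demanded both.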
# [2] = test system: A549-CANX-COX4; test: as above
# How it was run: as §1
# [3] = test system: A549-GM130-SQSTM1; test: as above
# How it was run: as §1
# [4] = test system: A549-TUBA1B-RELA; test: as above
# How it was run: as §1
# [5] = test system: HepG2-ACTB-RAB5A; test: as above
# How it was run: as §1
# [6] = test system: HepG2-CANX-COX4; test: as above
# How it was run: as §1
# [7] = test system: HepG2-GM130-SQSTM1; test: as above
# How it was run: as §1
# [8] = test system: HepG2-TUBA1B-RELA; test: as above
# How it was run: as §1
# [9] = test system: WPMY1-ACTB-RAB5A; test: as above
# How it was run: as §1
# [10] = test system: WPMY1-CANX-COX4; test: as above
# How it was run: as §1
# [11] = test system: WPMY1-GM130-SQSTM1; test: as above
# How it was run: as §1
# [12] = test system: WPMY1-TUBA1B-RELA; test: as above
# How it was run: as §1
# [13] = test system: A549-TP53BP1-CLTA; test: as above
# How it was run: as §1
# [14] = test system: HepG2-TP53BP1-CLTA; test: as above
# How it was run: as §1
# [15] = test system: WPMY1-TP53BP1-CLTA; test: as above
# How it was run: as §1
# [16] = test system: HepG2-CANX-COX4; test: lowest phenotypically active concentration; higher = less potent
# How it was run: as §1
# [17] = test system: HepG2-TUBA1B-RELA; test: as above
# How it was run: as §1
# [18] = test system: WPMY1-GM130-SQSTM1; test: as above
# How it was run: as §1
# [19] = test system: WPMY1-ACTB-RAB5A; test: as above
# How it was run: as §1
Compound,phenotypically active [1],phenotypically active [2],phenotypically active [3],phenotypically active [4],phenotypically active [5],phenotypically active [6],phenotypically active [7],phenotypically active [8],phenotypically active [9],phenotypically active [10],phenotypically active [11],phenotypically active [12],phenotypically active [13],phenotypically active [14],phenotypically active [15],lowest phenotypically active concentration [16] [µM],lowest phenotypically active concentration [17] [µM],lowest phenotypically active concentration [18] [µM],lowest phenotypically active concentration [19] [µM]
C[C@H](CS)C(=O)N1CCC[C@H]1C(=O)O [captopril],0 (inactive),0 (inactive),0 (inactive),0 (inactive),0 (inactive),0 (inactive),0 (inactive),0 (inactive),0 (inactive),0 (inactive),0 (inactive),0 (inactive),–,–,–,–,–,–,–
Cc1ccc(NC(=O)c2ccc(CN3CCN(C)CC3)cc2)cc1Nc1nccc(-c2cccnc2)n1 [Imatinib mesylate],–,1 (active),1 (active),–,1 (active),1 (active),–,1 (active),1 (active),1 (active),1 (active),1 (active),–,–,–,–,–,–,–
Clc1ccc2nsnc2c1NC1=NCCN1 [tizanidine],–,0 (inactive),–,–,0 (inactive),0 (inactive),0 (inactive),0 (inactive),0 (inactive),0 (inactive),0 (inactive),0 (inactive),0 (inactive),0 (inactive),0 (inactive),–,–,–,–
CN(CCOc1ccc(NS(C)(=O)=O)cc1)CCc1ccc(NS(C)(=O)=O)cc1 [dofetilide],0 (inactive),0 (inactive),0 (inactive),0 (inactive),0 (inactive),0 (inactive),0 (inactive),0 (inactive),0 (inactive),0 (inactive),0 (inactive),0 (inactive),–,–,–,–,–,–,–
COc1cc2nc(N3CCN(C(=O)c4ccco4)CC3)nc(N)c2cc1OC [prazosin],0 (inactive),0 (inactive),0 (inactive),0 (inactive),0 (inactive),1 (active),0 (inactive),1 (active),0 (inactive),0 (inactive),0 (inactive),0 (inactive),–,–,–,9,9,–,–
COc1ccc2c3c(c(=O)n(C)c2c1OC)C=CC(C)(C)O3 [Veprisine],0 (inactive),0 (inactive),0 (inactive),0 (inactive),0 (inactive),0 (inactive),0 (inactive),0 (inactive),0 (inactive),0 (inactive),1 (active),0 (inactive),0 (inactive),0 (inactive),1 (active),–,–,9,–
OCc1ccccc1O[C@@H]1O[C@H](CO)[C@@H](O)[C@H](O)[C@H]1O [Salicin],–,0 (inactive),–,–,0 (inactive),0 (inactive),0 (inactive),0 (inactive),0 (inactive),0 (inactive),0 (inactive),0 (inactive),0 (inactive),0 (inactive),0 (inactive),–,–,–,–
COC(=O)C1=C(C)NC(C)=C(C(=O)OCCN(C)Cc2ccccc2)C1c1cccc([N+](=O)[O-])c1 (configuration not stated) [nicardipine],0 (inactive),0 (inactive),0 (inactive),0 (inactive),0 (inactive),0 (inactive),0 (inactive),0 (inactive),0 (inactive),0 (inactive),1 (active),0 (inactive),0 (inactive),0 (inactive),0 (inactive),–,–,9,–
Cc1ccc(C(=O)c2cc(O)c(O)c([N+](=O)[O-])c2)cc1 [tolcapone],–,0 (inactive),–,–,0 (inactive),0 (inactive),0 (inactive),0 (inactive),0 (inactive),0 (inactive),0 (inactive),0 (inactive),0 (inactive),0 (inactive),0 (inactive),–,–,–,–
CCCCc1c(O)n(-c2ccccc2)n(-c2ccccc2)c1=O [phenylbutazone],0 (inactive),0 (inactive),0 (inactive),0 (inactive),0 (inactive),0 (inactive),0 (inactive),0 (inactive),0 (inactive),0 (inactive),1 (active),0 (inactive),0 (inactive),0 (inactive),0 (inactive),–,–,≤ 0.3,–
O=C(O)[C@H]1O[C@@H](Oc2cc3oc(-c4ccccc4)cc(=O)c3c(O)c2O)[C@H](O)[C@@H](O)[C@@H]1O [Baicalin],0 (inactive),0 (inactive),0 (inactive),0 (inactive),0 (inactive),0 (inactive),0 (inactive),0 (inactive),0 (inactive),0 (inactive),1 (active),0 (inactive),0 (inactive),0 (inactive),0 (inactive),–,–,3,–
"O=C1C=C(O)C(=O)c2ccccc21 [2-Hydroxy-[1,4]naphthoquinone]",0 (inactive),0 (inactive),0 (inactive),0 (inactive),0 (inactive),0 (inactive),0 (inactive),0 (inactive),0 (inactive),0 (inactive),1 (active),0 (inactive),0 (inactive),0 (inactive),0 (inactive),–,–,≤ 0.3,–
CNC(=O)c1c(-c2ccc(F)cc2)oc2cc(N(CCO)S(C)(=O)=O)c(C3CC3)cc12 [nesbuvir],–,0 (inactive),–,–,0 (inactive),0 (inactive),0 (inactive),0 (inactive),0 (inactive),0 (inactive),0 (inactive),0 (inactive),0 (inactive),0 (inactive),0 (inactive),–,–,–,–
N#Cc1c(O)c2c(-c3ccc(-c4ccccc4O)cc3)csc2[nH]c1=O,–,0 (inactive),–,–,0 (inactive),0 (inactive),0 (inactive),0 (inactive),0 (inactive),0 (inactive),0 (inactive),0 (inactive),0 (inactive),0 (inactive),0 (inactive),–,–,–,–
C=C[C@H]1CN2CC[C@H]1C[C@H]2[C@H](O)c1ccnc2ccc(OC)cc12 [Quinine dihydrochloride],1 (active),0 (inactive),1 (active),0 (inactive),0 (inactive),0 (inactive),0 (inactive),0 (inactive),0 (inactive),0 (inactive),0 (inactive),0 (inactive),–,–,–,–,–,–,–
NC(=O)c1sc2c([N+](=O)[O-])cc(C(F)(F)F)cc2[n+]1[O-] [Cyclapolin 9],0 (inactive),0 (inactive),0 (inactive),0 (inactive),0 (inactive),0 (inactive),0 (inactive),0 (inactive),0 (inactive),0 (inactive),1 (active),1 (active),0 (inactive),0 (inactive),0 (inactive),–,–,9,–
O=C(O)/C(Cc1ccccc1[N+](=O)[O-])=N\Nc1nc(-c2ccc(Cl)c(Cl)c2)cs1,0 (inactive),0 (inactive),0 (inactive),0 (inactive),0 (inactive),0 (inactive),0 (inactive),0 (inactive),0 (inactive),0 (inactive),0 (inactive),0 (inactive),0 (inactive),0 (inactive),1 (active),–,–,–,–
CC[C@@H]1C(=O)OC[C@@H]1Cc1cncn1C [Pilocarpine hydrochloride],–,0 (inactive),–,–,0 (inactive),0 (inactive),0 (inactive),0 (inactive),0 (inactive),0 (inactive),0 (inactive),0 (inactive),0 (inactive),0 (inactive),0 (inactive),–,–,–,–
Nc1ccn([C@@H]2O[C@H](CO)[C@@H](O)[C@H]2O)c(=O)n1 [Cytidine],–,0 (inactive),–,–,0 (inactive),0 (inactive),0 (inactive),0 (inactive),0 (inactive),0 (inactive),0 (inactive),0 (inactive),0 (inactive),0 (inactive),0 (inactive),–,–,–,–
O=c1c(O)c(-c2ccc(O)c(O)c2)oc2cc(O)cc(O)c12 [Quercetin],0 (inactive),0 (inactive),0 (inactive),0 (inactive),0 (inactive),0 (inactive),0 (inactive),0 (inactive),0 (inactive),0 (inactive),1 (active),0 (inactive),0 (inactive),0 (inactive),0 (inactive),–,–,9,–
CC(C)C(=O)Nc1ncc(-c2cc(C(F)F)nn2-c2c(Cl)cccc2Cl)s1,1 (active),0 (inactive),0 (inactive),0 (inactive),1 (active),1 (active),0 (inactive),0 (inactive),1 (active),1 (active),1 (active),1 (active),–,–,–,9,–,9,9
CCN(CC)CCOC(=O)C1(C2CCCCC2)CCCCC1 [dicycloverine],–,0 (inactive),–,–,0 (inactive),0 (inactive),0 (inactive),0 (inactive),0 (inactive),0 (inactive),0 (inactive),0 (inactive),0 (inactive),0 (inactive),0 (inactive),–,–,–,–
O=S(c1ccccc1)c1ccc2nnnn2n1 (configuration not stated),1 (active),0 (inactive),0 (inactive),0 (inactive),0 (inactive),0 (inactive),0 (inactive),0 (inactive),0 (inactive),1 (active),0 (inactive),1 (active),–,–,–,–,–,–,–
CC(C)Cc1ccc(C(C)C(=O)O)cc1 (configuration not stated) [ibuprofen],0 (inactive),0 (inactive),0 (inactive),0 (inactive),0 (inactive),0 (inactive),0 (inactive),0 (inactive),0 (inactive),0 (inactive),0 (inactive),0 (inactive),–,–,–,–,–,–,–
Cc1ccc(C(=O)c2ccc(CC(=O)O)n2C)cc1 [tolmetin],–,0 (inactive),–,–,0 (inactive),0 (inactive),0 (inactive),0 (inactive),0 (inactive),0 (inactive),0 (inactive),0 (inactive),0 (inactive),0 (inactive),0 (inactive),–,–,–,–
C=C[C@H]1C[N@@]2CC[C@H]1C[C@@H]2[C@@H](O)c1ccnc2ccc(OC)cc12 [quinidine],0 (inactive),0 (inactive),0 (inactive),0 (inactive),0 (inactive),0 (inactive),0 (inactive),0 (inactive),0 (inactive),0 (inactive),0 (inactive),0 (inactive),–,–,–,–,–,–,–
CN1C(=O)CC(c2ccccc2)C1=O (configuration not stated) [phensuximide],–,0 (inactive),–,–,0 (inactive),0 (inactive),0 (inactive),0 (inactive),0 (inactive),0 (inactive),0 (inactive),0 (inactive),0 (inactive),0 (inactive),0 (inactive),–,–,–,–
